# Data as given in PMC7819943, “Rice protein-binding microarrays: a tool to detect cis-acting elements near promoter regions in rice”.
# Over roughly 68,000 sequences, “fluorescence intensity (a.u.)” has its median near 9,100; the highest 2% begin near 16,000. The list comes from a sample in which the highest values are over-represented; it also holds similar and randomly drawn sequences.
# Molecular target: OsWRKY34 (Oryza sativa, UniProt Q0JBA9 1-250)
# Assay: protein-binding microarray (RPBM); PBS, 2% BSA, 51.3 ng/ul salmon testes DNA, 50 uM zinc acetate, 200 nM TF, 25 C, 1 h; high values mean tight binding
# Conditions: protein: recombinant; tags: N-terminal polyhistidine and DsRed monomer fusion (pET32a); label: CyDye5-dUTP incorporated in the synthesized complementary strand; 3' TTTTT single-stranded linker to array surface; dsDNA, one strand shown
# Outline: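 Binding signal is defined as the fluorescence intensity of each feature in arbitrary units, read on an Axon 4000B scanner. Transcription factors with N-terminal polyhistidine and DsRed fusions came from E. coli BL21-CodonPlus and were purified on Ni–NTA. They were incubated at 200 nM for 1 h at 25 °C on a custom Agilent array that had been made double-stranded with Cy5-dUTP, with 50 µM zinc acetate present, and the array was washed.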
# Sequence of OsWRKY34 (Q0JBA9 entry or part of it): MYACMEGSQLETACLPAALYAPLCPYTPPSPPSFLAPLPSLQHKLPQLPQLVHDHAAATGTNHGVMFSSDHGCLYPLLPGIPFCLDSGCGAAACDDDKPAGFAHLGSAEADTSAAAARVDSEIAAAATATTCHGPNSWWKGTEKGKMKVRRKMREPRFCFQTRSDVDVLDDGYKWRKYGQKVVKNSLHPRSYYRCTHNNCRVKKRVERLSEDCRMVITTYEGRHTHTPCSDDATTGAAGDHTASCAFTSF
row,Sequence,binding signal
1,GTGCAGTTGTCTTCTTCTGTTCTTTGGTCATATAGTAGTTCGGAGTCACCTAGTGCAG,14900 fluorescence intensity (a.u.)
2,TGACGCCGTTGACTTTTTTAAACATGTTTGATCGTTCGTCCGGAGTCACCTAGTGCAG,35900 fluorescence intensity (a.u.)
3,AATCAGATGGAGAGTTGGTTATATGGGTGTTTGGAGAGTTCGGAGTCACCTAGTGCAG,8410 fluorescence intensity (a.u.)
4,AATTTTGACTTTTTCTTGACTAATTAGGCCATCCGATGGGCGGAGTCACCTAGTGCAG,17800 fluorescence intensity (a.u.)
5,AGTGTTAGTTGACTGTTAGTCAAAGGTTAGTTTTTTTCGTCGGAGTCACCTAGTGCAG,9180 fluorescence intensity (a.u.)
6,CGGCTAAACTCCCACGTGAACCAGACGCTGCACCAAAAACCGGAGTCACCTAGTGCAG,8430 fluorescence intensity (a.u.)
7,GCTTGCTTTGTCACATGCAGTTTTACACCTTTTATTTCTCCGGAGTCACCTAGTGCAG,10400 fluorescence intensity (a.u.)
8,ATAGGAGGGGTCATATTAGTAGGGTTTTTTTTGGACGGAGCGGAGTCACCTAGTGCAG,8260 fluorescence intensity (a.u.)
9,CTTAGTTCTCCGCGCTATTCACTTCTGCGCCGTCGCTTTTCGGAGTCACCTAGTGCAG,8640 fluorescence intensity (a.u.)
10,GTTTGTGTTCTTGGATTGGGTTGGGTTGGGTTGGTGAGGTCGGAGTCACCTAGTGCAG,17600 fluorescence intensity (a.u.)
11,GCATTTCGTGTTCCCTTTTTGCCTTTTTTTCCCCTTTTCTCGGAGTCACCTAGTGCAG,10300 fluorescence intensity (a.u.)
12,ACTAGTGGGCTGCTTGGGTGGGGAGCCCGGGCCGGCAGATCGGAGTCACCTAGTGCAG,12000 fluorescence intensity (a.u.)
13,CACTCGTTTTCAGATCATTTTCCATGGCGCCATGGCGCCTCGGAGTCACCTAGTGCAG,8500 fluorescence intensity (a.u.)
14,GGTGGTGCGCGAGCGTCGGCGGTCGGCGGGAGGGCGGGAGCGGAGTCACCTAGTGCAG,9180 fluorescence intensity (a.u.)
15,ATAAATTATTAGTACTATTCCATATACTACATTTTCTTCTCGGAGTCACCTAGTGCAG,8440 fluorescence intensity (a.u.)
16,TCCTTTTTTTTGGGTGCTTTTCTTTTGTATAGCACTGTACCGGAGTCACCTAGTGCAG,65500 fluorescence intensity (a.u.)
17,TACTGCAACTCTGCAAGCACATTGATCAATCGATCAATCCCGGAGTCACCTAGTGCAG,8450 fluorescence intensity (a.u.)
18,TTTTGCAAAGCATTCCTCGCGCTTTCAGCTAATTACGCATCGGAGTCACCTAGTGCAG,8500 fluorescence intensity (a.u.)
19,GAATTATTAGGGAGAAAGGAGTTGCAGGGTGGGGATTGTTCGGAGTCACCTAGTGCAG,8330 fluorescence intensity (a.u.)
20,ACACCGTTGACTTTTTAGCACATGTTGGACTGTTCGTCTTCGGAGTCACCTAGTGCAG,39800 fluorescence intensity (a.u.)
21,GTTTTGTTGGGTCGGCGGCGGCGGGTGAGAGTGGAGAATGCGGAGTCACCTAGTGCAG,12900 fluorescence intensity (a.u.)
22,ACTTGATGTTCTTTCGTTCTTTCCTGCGAAAACGTCAGGCCGGAGTCACCTAGTGCAG,25600 fluorescence intensity (a.u.)
23,GGGGATTTTTTTTTCGGATCCAGAACGATCAGAGAGGGAGCGGAGTCACCTAGTGCAG,9300 fluorescence intensity (a.u.)
24,TCCTGTTTAAAGTTTTTTTTTGTGATTTTTAGATAAAAAACGGAGTCACCTAGTGCAG,9030 fluorescence intensity (a.u.)
25,TCACCGGGCGGTCACCGGAGGCGGAGGCGGAGGGAGGGGCCGGAGTCACCTAGTGCAG,10200 fluorescence intensity (a.u.)
26,GGTTATGGTTCAATTCTAATGTTCCTTTGGTGTCACATTTCGGAGTCACCTAGTGCAG,8200 fluorescence intensity (a.u.)
27,GCGGCGAAGCAGGGAGGAGGGAGGAGGAGGGGCGGCGGTGCGGAGTCACCTAGTGCAG,12100 fluorescence intensity (a.u.)

row,Sequence,binding signal
1,CGCTGTATTTTGTTGGGATCACCTGTACATTTCTTCACAACGGAGTCACCTAGTGCAG,10900 fluorescence intensity (a.u.)
2,GTCTCGTGGCACCTCAATTTATTAATCACTACCCCTATACCGGAGTCACCTAGTGCAG,8710 fluorescence intensity (a.u.)
3,CCGCCATGTGGGCCCCACCTCGCCGCCTCCGCTCCACTCTCGGAGTCACCTAGTGCAG,13600 fluorescence intensity (a.u.)
4,CGTACTGGGCTGGGCTGGGCTGGGATTCAACCGAACGGGGCGGAGTCACCTAGTGCAG,20400 fluorescence intensity (a.u.)
5,GGAGTATATAAATATATATATTAAATACAACTCTAGACTACGGAGTCACCTAGTGCAG,26700 fluorescence intensity (a.u.)
6,GTGAGGACGGCCTGCGGGTGCATGCGGGCGCAACAAGTAGCGGAGTCACCTAGTGCAG,17500 fluorescence intensity (a.u.)
7,TTCTTTCTTTTTTGGCGGGGACTACTCTTTACTTGAACCTCGGAGTCACCTAGTGCAG,12400 fluorescence intensity (a.u.)
8,CTCTCGCGCGAGATGTCCGTGACTCTCTTTTCGTTTACACCGGAGTCACCTAGTGCAG,8420 fluorescence intensity (a.u.)
9,ATCTGGTAACTCAAGTGCTCTCTTCCTGACTGCTGCAGCACGGAGTCACCTAGTGCAG,9470 fluorescence intensity (a.u.)
10,TGGTGGTTTTCGTCGTCGTCGTCGTCGTCGGCTTCATATACGGAGTCACCTAGTGCAG,10100 fluorescence intensity (a.u.)
11,GGTGGTGGTGTGAGAGCAGTAGACAGGTTTTTCTTGGGGACGGAGTCACCTAGTGCAG,8280 fluorescence intensity (a.u.)
12,CTTTCGCGTTTTCCTTGGGTTTGACAATGGGCTACATTGCCGGAGTCACCTAGTGCAG,9400 fluorescence intensity (a.u.)
13,ACCTGTAAACTACCGTTGGATAAAAAATAAACGTATGAGACGGAGTCACCTAGTGCAG,63600 fluorescence intensity (a.u.)
14,GGGGTTATGGTGGATTTGGTGCTTTGGGGCATTATGTTTACGGAGTCACCTAGTGCAG,13800 fluorescence intensity (a.u.)
15,CATGTGTTTACTGGGGTGGTTGTTGTAACAAAATTGAGTACGGAGTCACCTAGTGCAG,9360 fluorescence intensity (a.u.)
16,GATCCAAGAGTGGAGAAGGAGAGGGGTGGGGAGCCGGCGACGGAGTCACCTAGTGCAG,9460 fluorescence intensity (a.u.)
17,CGTCTCCGCCGCTGCTTGAATCTGCCGCCACCATCACCGCCGGAGTCACCTAGTGCAG,8910 fluorescence intensity (a.u.)
18,CCATTATGGTGTTTCTTAGTTGTTTTTTTTGCCTTTTACTCGGAGTCACCTAGTGCAG,8470 fluorescence intensity (a.u.)
19,TCGCTGCTCTGCCCTTTTCCCTTTTTTTTTCTTTCTTCATCGGAGTCACCTAGTGCAG,10200 fluorescence intensity (a.u.)
20,ACTACTCACTCTTCATTGCTTTTTTTTTTCTCTCTCTAGCCGGAGTCACCTAGTGCAG,9600 fluorescence intensity (a.u.)
21,CGTCCAACTTTGATCGTCCGTTTTATTTGAATTTTTTTATCGGAGTCACCTAGTGCAG,11200 fluorescence intensity (a.u.)
22,GCGGCTGGGGTTGCGGTGCAATCTGGGGCGGGGATGCGAACGGAGTCACCTAGTGCAG,17100 fluorescence intensity (a.u.)
23,AAGTAAGATGCCACACACCATAGTCTGCTTCACTGTCAACCGGAGTCACCTAGTGCAG,9080 fluorescence intensity (a.u.)
24,ATATTCCCTCCGTTTTGAAATGTTTGACGCCGTTGACTTTCGGAGTCACCTAGTGCAG,17000 fluorescence intensity (a.u.)
25,CTAGTGAGGGGCGGGCGGGCGGGCAAGGGGAGCGGATGGGCGGAGTCACCTAGTGCAG,19100 fluorescence intensity (a.u.)
26,CGACGGGAGAGGAGGAGCCGGTGGGCGGGGTGGGGCCCACCGGAGTCACCTAGTGCAG,11000 fluorescence intensity (a.u.)
27,GGAGCGCTGGGAGGAAGGGCGTAGGGAGGGAGGGGTGAGGCGGAGTCACCTAGTGCAG,11600 fluorescence intensity (a.u.)
